Reference: PubChem BioAssay
Active and inactive are the calls of the source.

Columns and labels:
[1] = small molecules captured by biotinylated probe aFSTL3 – biochemical, small-molecule microarray, fluorescence 635/667, stem cell growth factor project, primary screen (AID 1064); conditions: higher = more signal;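 further: measures binding of the biotinylated anti-FSTL3 antibody to printed compounds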
[2] = binders from COS7 lysate, DM2A8 probe, primary screen, torsin A project, cell lysate, small-molecule microarray, fluorescence 635/667 (AID 1065); conditions: higher = more signal, COS7 lysate expressing mutant human TOR1A
[3] = small molecules captured by biotinylated probe aFGF2 – biochemical, small-molecule microarray, fluorescence 635/667, stem cell growth factor project, primary screen (AID 1067); conditions: higher = more signal;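 further: measures binding of biotinylated aFGF2 protein to printed compounds on slides; z-score merges feature fluorescence and signal-to-noise across triplicate slides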
[4] = small molecules captured by biotinylated probe aFGF10 – biochemical, small-molecule microarray, fluorescence 635/667, stem cell growth factor project, primary screen (AID 1071); conditions: higher = more signal;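 further: score merges 667 nm spot intensity and signal to noise from triplicate slides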
[5] = biological target: Neurogenic locus notch homolog protein 2 (Homo sapiens) (UniProt Q04721); experiment: small molecules binding Notch2 protein – biochemical, small-molecule microarray, 635 nm fluorescence, stem cell growth factors, primary screen (AID 1073); conditions: higher = more signal
Sequence of Neurogenic locus notch homolog protein 2 (Homo sapiens) (Q04721 whole entry, looked up, canonical isoform): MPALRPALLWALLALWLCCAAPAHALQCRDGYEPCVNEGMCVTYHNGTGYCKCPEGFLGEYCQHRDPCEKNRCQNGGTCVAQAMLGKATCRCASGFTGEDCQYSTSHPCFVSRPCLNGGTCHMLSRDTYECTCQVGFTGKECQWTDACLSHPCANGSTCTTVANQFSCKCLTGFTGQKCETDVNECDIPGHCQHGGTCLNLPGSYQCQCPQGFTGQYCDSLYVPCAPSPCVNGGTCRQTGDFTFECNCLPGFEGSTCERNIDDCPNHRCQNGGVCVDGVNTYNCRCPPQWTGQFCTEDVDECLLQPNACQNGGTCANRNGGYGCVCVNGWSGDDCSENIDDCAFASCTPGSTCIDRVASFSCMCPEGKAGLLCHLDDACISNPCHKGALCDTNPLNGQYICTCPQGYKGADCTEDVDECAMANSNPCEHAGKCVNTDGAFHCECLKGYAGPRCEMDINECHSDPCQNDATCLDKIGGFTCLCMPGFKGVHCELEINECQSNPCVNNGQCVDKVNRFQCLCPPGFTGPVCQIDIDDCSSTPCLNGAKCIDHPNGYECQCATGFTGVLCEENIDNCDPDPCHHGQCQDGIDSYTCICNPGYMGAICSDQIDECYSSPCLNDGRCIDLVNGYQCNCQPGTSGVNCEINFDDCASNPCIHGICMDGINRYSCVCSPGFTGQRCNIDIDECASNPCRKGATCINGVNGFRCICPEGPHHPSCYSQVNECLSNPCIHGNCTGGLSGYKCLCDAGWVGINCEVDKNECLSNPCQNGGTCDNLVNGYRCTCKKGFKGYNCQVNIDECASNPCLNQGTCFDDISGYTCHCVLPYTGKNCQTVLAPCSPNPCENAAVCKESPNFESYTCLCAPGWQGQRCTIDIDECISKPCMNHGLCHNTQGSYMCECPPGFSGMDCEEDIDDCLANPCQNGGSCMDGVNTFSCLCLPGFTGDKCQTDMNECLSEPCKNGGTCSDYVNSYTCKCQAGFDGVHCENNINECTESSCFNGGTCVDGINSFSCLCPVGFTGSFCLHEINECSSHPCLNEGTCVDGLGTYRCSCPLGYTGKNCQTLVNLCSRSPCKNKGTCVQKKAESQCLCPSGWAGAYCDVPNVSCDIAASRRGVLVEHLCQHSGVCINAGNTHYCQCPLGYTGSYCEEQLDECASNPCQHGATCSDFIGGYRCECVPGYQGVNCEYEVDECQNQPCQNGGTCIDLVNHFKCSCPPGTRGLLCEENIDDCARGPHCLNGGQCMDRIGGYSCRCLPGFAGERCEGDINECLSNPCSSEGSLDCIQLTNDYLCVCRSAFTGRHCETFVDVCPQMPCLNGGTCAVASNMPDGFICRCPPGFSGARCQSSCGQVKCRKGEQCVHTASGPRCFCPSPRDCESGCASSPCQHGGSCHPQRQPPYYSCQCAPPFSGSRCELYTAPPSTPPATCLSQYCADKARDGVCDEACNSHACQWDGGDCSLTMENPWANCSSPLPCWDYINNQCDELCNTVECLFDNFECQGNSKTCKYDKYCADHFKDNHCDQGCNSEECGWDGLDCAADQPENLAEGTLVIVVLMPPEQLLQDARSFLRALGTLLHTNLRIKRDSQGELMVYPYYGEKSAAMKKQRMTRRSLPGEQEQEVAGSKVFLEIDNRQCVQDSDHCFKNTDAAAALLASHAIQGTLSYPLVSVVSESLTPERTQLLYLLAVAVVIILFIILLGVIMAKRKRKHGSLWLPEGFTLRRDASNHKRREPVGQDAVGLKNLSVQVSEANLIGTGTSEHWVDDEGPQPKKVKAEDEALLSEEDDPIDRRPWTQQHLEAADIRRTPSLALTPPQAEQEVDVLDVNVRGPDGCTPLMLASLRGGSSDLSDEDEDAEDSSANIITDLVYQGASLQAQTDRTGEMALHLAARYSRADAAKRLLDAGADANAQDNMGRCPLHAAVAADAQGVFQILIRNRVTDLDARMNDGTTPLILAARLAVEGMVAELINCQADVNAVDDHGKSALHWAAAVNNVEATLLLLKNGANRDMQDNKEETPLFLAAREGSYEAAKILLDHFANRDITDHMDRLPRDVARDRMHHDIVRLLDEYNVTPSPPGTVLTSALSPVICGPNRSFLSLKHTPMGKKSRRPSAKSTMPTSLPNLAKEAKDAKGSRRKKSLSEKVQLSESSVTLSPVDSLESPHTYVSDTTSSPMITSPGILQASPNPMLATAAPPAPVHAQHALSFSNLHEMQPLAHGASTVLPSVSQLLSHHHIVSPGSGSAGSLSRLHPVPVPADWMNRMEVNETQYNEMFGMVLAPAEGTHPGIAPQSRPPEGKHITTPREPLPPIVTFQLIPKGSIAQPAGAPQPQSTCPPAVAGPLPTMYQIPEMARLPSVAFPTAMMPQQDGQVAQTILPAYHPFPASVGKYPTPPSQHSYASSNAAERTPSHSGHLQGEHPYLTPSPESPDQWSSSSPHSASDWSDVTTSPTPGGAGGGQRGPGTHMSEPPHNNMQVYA

[6] = biological target: Pro-neuregulin-1, membrane-bound isoform (Homo sapiens) (UniProt Q02297); experiment: small molecules binding neuregulin-1 protein – biochemical, small-molecule microarray, fluorescence 635/667, psychiatric disease protein project, primary screen (AID 1075); conditions: NRG1 binding, 635 nm fluorescence, higher = more signal;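 further: score combines 667 nm spot fluorescence with signal to noise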
[7] = tested on: Neuregulin-1 EGF-like domain; experiment: small molecules binding NRG1 EGF domain – biochemical, small-molecule microarray, 635 nm fluorescence, primary screen (AID 1081); conditions: higher = more signal;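 further: binding of the protein to compounds printed on small-molecule microarray slides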
[8] = FRG1 expression reporter modulators in myotubes – cell-based, C2C12 myotubes, firefly/Renilla luciferase, luminescence, FRG1 inhibition for FSHD, primary screen (AID 1084); conditions: FRG1 promoter luciferase, higher = more signal, called active from +8 up or from −8 down
[9] = small molecules captured by biotinylated probe aFST – biochemical, small-molecule microarray, fluorescence 635/667, stem cell growth factor project, primary screen (AID 1086); conditions: higher = more signal;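 further: score merges 667 nm fluorescence with signal-to-noise of each printed compound spot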
[10] = binders of probe aHhip on microarray, primary screen, stem cell growth factor project, biochemical, small-molecule microarray, fluorescence 635/667 (AID 1087); conditions: higher = more signal;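 further: score merges spot fluorescence at 667nm with spot signal to noise ratio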
[11] = tested on: PRMT1 (protein arginine N-methyltransferase 1); experiment: small molecules binding arginine methyltransferase PRMT1 – biochemical, small-molecule microarray, 635 nm fluorescence, primary screen (AID 1088); conditions: higher = more signal;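 further: binding of Prmt1 protein to compounds spotted on small-molecule microarray slides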
[12] = growth effects on S. cerevisiae YJM789 – YJM789 clinical isolate, OD600, 24 h, basal, primary screen (AID 1089); conditions: higher = more signal, called active from +8 up or from −8 down;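 further: growth of clinical yeast isolate S. cerevisiae YJM 789 seeded 1000 cells per well; test concentration not given here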
[13] = S. pombe growth modifiers, basal conditions – strain 972, OD600, 24 h, no modulator, primary screen (AID 1090);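 further: basal condition with compound alone and no growth modifier present; test concentration not given here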; conditions: S. pombe 972 growth, higher = more signal, called active from +8 up or from −8 down
[14] = budding yeast growth modifiers under rapamycin – strain BY4716, OD600, 96 h, primary screen (AID 1091); further: test concentration not given here; conditions: S. cerevisiae BY4716 + rapamycin, higher = more signal, called active from +8 up or from −8 down
[15] = biological target: Torsin-1A-interacting protein 2 (Homo sapiens) (UniProt Q8NFQ8); experiment: small molecules binding lysate-expressed LULL1 – cell lysate, human LULL1 lysate, 635/667 nm fluorescence, primary screen (AID 1092); conditions: small-molecule microarray, hLULL1 lysate binding, 635 nm fluorescence; higher = more signal;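 further: probe is lysate of COS7 cells overexpressing human LULL1; score merges per-feature 667 nm fluorescence with signal-to-noise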
[16] = optical density change of DRC41 E. coli – strain DRC41, OD650, 24 h, E. coli filamentation project, primary screen (AID 1093);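 further: MC1000 strain lacking acrAB efflux and sulA so SOS filamentation is blocked; test concentration not given here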; conditions: E. coli DRC41 growth, higher = more signal, called active from +8 up or from −8 down
[17] = probe aLefty2 binding to arrayed compounds – biochemical, biotinylated probe, 635/667 nm fluorescence, primary screen (AID 1094); conditions: small-molecule microarray, higher = more signal;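 further: score merges spot fluorescence near 667 nm with spot signal-to-noise ratio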
[18] = tested on: Noggin (protein binding on small-molecule microarray); experiment: small molecules binding Noggin protein – biochemical, 635/667 nm fluorescence, primary screen (AID 1095); conditions: 635 nm fluorescence, higher = more signal;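 further: score merges 667 nm feature fluorescence with signal to noise over triplicate slides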
[19] = biological target: Neurogenic locus notch homolog protein 3 (Homo sapiens) (UniProt Q9UM47); experiment: small molecules binding NOTCH3 protein – biochemical, 635/667 nm fluorescence, primary screen (AID 1096); conditions: small-molecule microarray, 635 nm fluorescence, higher = more signal
Sequence of Neurogenic locus notch homolog protein 3 (Homo sapiens) (Q9UM47 whole entry, looked up): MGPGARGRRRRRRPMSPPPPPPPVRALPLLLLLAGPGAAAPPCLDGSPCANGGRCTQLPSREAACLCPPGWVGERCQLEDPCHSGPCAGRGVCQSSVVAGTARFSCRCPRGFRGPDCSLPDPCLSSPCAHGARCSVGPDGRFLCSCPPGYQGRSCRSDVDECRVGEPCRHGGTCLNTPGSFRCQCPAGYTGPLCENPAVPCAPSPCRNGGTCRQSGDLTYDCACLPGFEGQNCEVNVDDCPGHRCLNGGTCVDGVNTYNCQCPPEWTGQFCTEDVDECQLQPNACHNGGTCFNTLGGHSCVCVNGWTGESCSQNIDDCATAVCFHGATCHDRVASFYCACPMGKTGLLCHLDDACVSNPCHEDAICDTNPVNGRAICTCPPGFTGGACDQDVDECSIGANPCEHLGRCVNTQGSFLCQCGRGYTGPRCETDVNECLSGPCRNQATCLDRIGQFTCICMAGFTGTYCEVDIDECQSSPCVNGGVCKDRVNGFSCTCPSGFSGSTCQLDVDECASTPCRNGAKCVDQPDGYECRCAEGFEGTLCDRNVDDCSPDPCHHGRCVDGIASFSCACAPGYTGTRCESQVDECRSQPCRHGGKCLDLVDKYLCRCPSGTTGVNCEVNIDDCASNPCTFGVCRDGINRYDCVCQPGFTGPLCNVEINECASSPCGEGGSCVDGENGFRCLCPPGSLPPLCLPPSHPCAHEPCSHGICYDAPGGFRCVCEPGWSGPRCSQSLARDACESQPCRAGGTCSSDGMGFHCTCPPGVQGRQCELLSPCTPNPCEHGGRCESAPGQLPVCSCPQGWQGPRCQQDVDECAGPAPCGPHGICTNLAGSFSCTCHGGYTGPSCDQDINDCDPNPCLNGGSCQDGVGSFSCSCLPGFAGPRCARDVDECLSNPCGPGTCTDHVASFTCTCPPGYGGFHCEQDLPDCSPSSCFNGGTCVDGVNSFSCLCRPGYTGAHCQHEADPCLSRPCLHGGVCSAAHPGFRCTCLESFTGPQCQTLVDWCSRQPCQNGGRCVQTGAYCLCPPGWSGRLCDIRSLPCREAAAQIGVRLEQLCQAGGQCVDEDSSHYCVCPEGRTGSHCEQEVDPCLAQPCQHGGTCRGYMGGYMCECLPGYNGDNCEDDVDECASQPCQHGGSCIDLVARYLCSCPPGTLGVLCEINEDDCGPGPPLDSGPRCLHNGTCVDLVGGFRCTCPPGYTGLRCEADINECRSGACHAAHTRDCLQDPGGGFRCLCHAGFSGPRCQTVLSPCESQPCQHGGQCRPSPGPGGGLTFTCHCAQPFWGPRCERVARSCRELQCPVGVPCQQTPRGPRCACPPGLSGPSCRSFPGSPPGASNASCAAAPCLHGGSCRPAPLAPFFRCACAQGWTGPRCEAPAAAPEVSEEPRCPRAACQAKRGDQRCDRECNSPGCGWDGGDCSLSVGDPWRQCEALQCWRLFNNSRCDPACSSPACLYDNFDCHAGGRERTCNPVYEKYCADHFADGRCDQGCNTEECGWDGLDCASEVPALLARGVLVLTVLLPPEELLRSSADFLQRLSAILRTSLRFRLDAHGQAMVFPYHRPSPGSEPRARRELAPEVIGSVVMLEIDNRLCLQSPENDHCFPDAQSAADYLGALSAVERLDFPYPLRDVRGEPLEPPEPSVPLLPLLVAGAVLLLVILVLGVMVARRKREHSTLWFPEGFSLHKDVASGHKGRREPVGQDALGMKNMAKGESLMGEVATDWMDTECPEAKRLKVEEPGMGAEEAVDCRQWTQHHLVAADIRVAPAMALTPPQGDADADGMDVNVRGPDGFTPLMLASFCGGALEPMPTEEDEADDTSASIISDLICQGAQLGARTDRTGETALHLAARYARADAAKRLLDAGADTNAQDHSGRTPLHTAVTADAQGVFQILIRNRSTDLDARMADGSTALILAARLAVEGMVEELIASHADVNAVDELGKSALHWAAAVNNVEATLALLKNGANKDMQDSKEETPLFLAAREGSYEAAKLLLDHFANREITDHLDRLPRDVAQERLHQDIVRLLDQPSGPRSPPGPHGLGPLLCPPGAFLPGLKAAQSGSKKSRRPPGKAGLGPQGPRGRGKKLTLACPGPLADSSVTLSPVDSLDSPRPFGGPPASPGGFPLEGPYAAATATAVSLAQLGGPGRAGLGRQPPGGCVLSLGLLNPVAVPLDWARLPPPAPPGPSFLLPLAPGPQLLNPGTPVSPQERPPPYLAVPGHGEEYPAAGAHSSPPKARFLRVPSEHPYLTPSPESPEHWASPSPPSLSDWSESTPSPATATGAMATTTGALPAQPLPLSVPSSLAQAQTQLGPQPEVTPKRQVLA

[20] = probe aEGFR binding to arrayed compounds – biochemical, biotinylated probe, 635/667 nm fluorescence, primary screen (AID 1097); conditions: small-molecule microarray, higher = more signal;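 further: probe is a biotinylated anti-EGFR antibody binding compounds printed on slides; score combines fluorescence near 667 nm and signal to noise of each spot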

| Structure (SMILES) | composite z-score [1] | composite z-score [2] | composite z-score [3] | composite z-score [4] | composite z-score [5] | composite z-score [6] | composite z-score [7] | z-score [8] | composite z-score [9] | composite z-score [10] | composite z-score [11] | z-score [12] | z-score [13] | z-score [14] | composite z-score [15] | z-score [16] | composite z-score [17] | composite z-score [18] | composite z-score [19] | composite z-score [20] |
| --- | --- | --- | --- | --- | --- | --- | --- | --- | --- | --- | --- | --- | --- | --- | --- | --- | --- | --- | --- | --- |
| COc1cc2c(cc1OC)CN(C(=O)[C@@H]1[C@H]3C(=O)O[C@H](c4ccccc4)[C@H](c4ccccc4)N3[C@H](c3ccc(OCCO)cc3)[C@@]13C(=O)Nc1ccc(C#CCCO)cc13)CC2 | -0.0108 | 0.718 | 0.105 | 0.944 | 1.56 | 1.58 | 1.27 | 0.838 (inactive) | 0.0774 | 0.169 | 1.54 | 1.68 (inactive) | -0.283 (inactive) | 3.2 (inactive) | 3.38 | 2 (inactive) | 0.674 | 1.46 | 1.08 | 0.276 |
| [N-]=[N+]=Nc1ccccc1[C@@H]1OC(c2ccc(OCCCO)cc2)=N[C@]1(CCS(=O)(=O)c1ccccc1)C(=O)NCc1ccccc1 | 0.207 | 0.599 | 0.294 | 0.655 | 1.52 | 1.9 | 1.1 | 0.271 (inactive) | 1.8 | -0.196 | 1.13 | 0.728 (inactive) | -0.111 (inactive) | 0.635 (inactive) | 3.23 | 0.846 (inactive) | 0.813 | 0.326 | 1.12 | 0.203 |
| C[N+](C)(C)CCCCCCNC(=O)[C@@H]1C[C@@H]2C(=O)NCC(=O)N2[C@@H]1c1ccc(O)cc1 | -0.416 | 1.27 | -0.116 | 0.391 | -0.149 | 1.51 | 1.43 | 2.8 (inactive) | 0.0022 | -0.0088 | 1.53 | 0.302 (inactive) | 0.274 (inactive) | -0.0145 (inactive) | 2.39 | -0.239 (inactive) | -0.0942 | 1.53 | 1.06 | -0.141 |
| CCOC(=O)C1=CCC(c2cccc(Cl)c2)O1 (stereo not given) | -0.267 | 0.491 | -0.0036 | 0.0428 | 0.105 | 1.06 | 0.575 | -0.242 (inactive) | 0.0826 | -0.131 | 0.487 | -2.79 (inactive) | -0.615 (inactive) | 3.33 (inactive) | 0.744 | 0.558 (inactive) | -0.0831 | -0.0785 | 0.186 | -0.0953 |
| COCCOC(=O)N1C(=O)[C@@]2(c3cc(C#CC4(O)CCCCCC4)ccc31)[C@H](C(=O)NC[C@H](O)c1ccccc1)[C@H]1C(=O)O[C@H](c3ccccc3)[C@H](c3ccccc3)N1[C@@H]2c1ccc(OCCO)cc1 | -0.38 | -0.166 | 0 | 0.353 | 0.672 | 0.985 | 1.14 | 0.78 (inactive) | 0.409 | -0.0994 | 1.55 | 1.94 (inactive) | 0.814 (inactive) | 5.65 (inactive) | 2.33 | 1.35 (inactive) | -0.121 | 1.78 | 1.15 | -0.0978 |
| C[N+](C)(C)CCCCCCNC(=O)[C@@H]1C[C@@H]2C(=O)NCC(=O)N2[C@@H]1c1cccc(OCCO)c1 | -0.419 | 0.488 | -0.125 | -0.114 | 0.033 | 0.021 | 1.22 | 4.06 (inactive) | -0.0422 | -0.34 | 1.55 | -0.947 (inactive) | 0.0641 (inactive) | -0.683 (inactive) | 2.23 | 1.3 (inactive) | -0.207 | 1.49 | 1.1 | -0.0531 |
| Cc1ccc(N2C(=O)c3ccccc3[C@](C)(C(=O)NC(C)C)[C@@H]2c2ccc(CO)cc2)nc1 | 1.57 | -1.06 | -0.254 | -1.11 | -1.61 | -1.55 | 0.787 | -0.0923 (inactive) | -0.927 | 0.119 | 0.595 | -0.273 (inactive) | -1.14 (inactive) | -1.8 (inactive) | 3.07 | 1.19 (inactive) | -0.0153 | -2.13 | -0.572 | -0.36 |
| C=C(/C(=C/C[C@@H](OC(C)=O)c1ccccc1OCCO)c1cnc2ccccc2c1)C(C)C | -0.0572 | 1.23 | -0.166 | 0.758 | 1.13 | 0.179 | 0.911 | -0.698 (inactive) | 0.0287 | -0.344 | 1.4 | -0.37 (inactive) | -1.11 (inactive) | -0.449 (inactive) | 0.885 | 0.575 (inactive) | -0.178 | 1.2 | 0.646 | -0.0439 |
| COc1ccc([Si](C)(C)[C@@H]2[C@@H](CCO)O[C@]3(C(=O)N(Cc4ccccc4)c4ccc(N5CCCCC5=O)cc43)[C@H]2C)cc1 | -0.389 | 0.942 | 0.0026 | 0.711 | 1.06 | 0.965 | 1.15 | -4.38 (inactive) | 0.566 | -0.0645 | 1.56 | 3.43 (inactive) | -0.536 (inactive) | 4.86 (inactive) | 2.06 | 2.63 (inactive) | -0.0151 | 0.901 | 1.11 | -0.0828 |
| COc1ccc([Si](C)(C)[C@@H]2[C@@H](CC(=O)N(CCO)Cc3ccccc3)O[C@]3(C(=O)N(C)c4c(Br)cc(C)cc43)[C@H]2C)cc1 | -0.106 | -0.0018 | -0.13 | 0.33 | -0.561 | 0.679 | 0.508 | -3.19 (inactive) | -0.051 | 0.0052 | 1.37 | -0.8 (inactive) | 0.0424 (inactive) | 0.991 (inactive) | 0.214 | -1.37 (inactive) | -0.149 | 1.56 | 0.92 | -0.0978 |
